From paper PMC11006913
Residue numbers refer to the chain shown, from its start.

Columns and labels:
Experiment in all cases: PBM; 200 nM protein, PBS
Details in all cases: dsDNA, one strand shown
[1] = biological target: T1, SIX6 (Homo sapiens, UniProt O95475 114-200, L167I)
T1 sequence: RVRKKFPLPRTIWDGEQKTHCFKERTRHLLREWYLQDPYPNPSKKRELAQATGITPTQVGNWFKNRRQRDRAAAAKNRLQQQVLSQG

[2] = biological target: T2, SIX6 (Homo sapiens, UniProt O95475 114-200, L143V)
T2 sequence: T1 sequence with L30V, I54L

[3] = biological target: T3, SIX6 (Homo sapiens, UniProt O95475 114-200, H141N)
T3 sequence: T1 sequence with H28N, I54L

[4] = biological target: T4, SIX6 (Homo sapiens, UniProt O95475 114-200, T165P)
T4 sequence: T1 sequence with T52P, I54L

[5] = biological target: T5, SIX6 (Homo sapiens, UniProt O95475 114-200, L167M)
T5 sequence: T1 sequence with I54M

[6] = biological target: T6, SIX6 (Homo sapiens, UniProt O95475 114-200, L143M)
T6 sequence: T1 sequence with L30M, I54L

[7] = biological target: T7, SIX6 (Homo sapiens, UniProt O95475 114-200, L143I)
T7 sequence: T1 sequence with L30I, I54L

[8] = biological target: T8, SIX6 (Homo sapiens, UniProt O95475 114-200, T165G)
T8 sequence: T1 sequence with T52G, I54L

[9] = biological target: T9, SIX6 (Homo sapiens, UniProt O95475 114-200, T139Q)
T9 sequence: T1 sequence with T26Q, I54L

[10] = biological target: T10, SIX6 (Homo sapiens, UniProt O95475 114-200, T165A)
T10 sequence: T1 sequence with T52A, I54L

[11] = biological target: T11, SIX6 (Homo sapiens, UniProt O95475 114-200, L167V)
T11 sequence: T1 sequence with I54V

[12] = biological target: T12, SIX6 (Homo sapiens, UniProt O95475 114-200)
T12 sequence: T1 sequence with I54L

[13] = biological target: T13, SIX6 (Homo sapiens, UniProt O95475 114-200, T165I)
T13 sequence: T1 sequence with T52I, I54L

[14] = biological target: HOXD13 (Homo sapiens, UniProt P35453 263-343, T313R)
[15] = biological target: HOXD13 (Homo sapiens, UniProt P35453 263-343)
[16] = biological target: HOXD13 (Homo sapiens, UniProt P35453 263-343, T313A)
[17] = biological target: ALX3 (Homo sapiens, UniProt O95076 139-225, L168Q)
[18] = biological target: ALX3 (Homo sapiens, UniProt O95076 139-225, L168V)
ALX3 (Homo sapiens, UniProt O95076 139-225, L168V), sequence (O95076 139-225 L168V): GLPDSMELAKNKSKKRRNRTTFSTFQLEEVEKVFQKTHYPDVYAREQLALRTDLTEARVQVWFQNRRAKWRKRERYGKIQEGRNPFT

HOXD13 (Homo sapiens, UniProt P35453 263-343, T313R), sequence (P35453 263-343 T313R): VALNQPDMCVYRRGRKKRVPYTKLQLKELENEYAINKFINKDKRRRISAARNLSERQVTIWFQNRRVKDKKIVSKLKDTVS
ALX3 (Homo sapiens, UniProt O95076 139-225, L168Q), sequence (O95076 139-225 L168Q): as the sequence (O95076 139-225 L168V) above, with V30Q counted along it
HOXD13 (Homo sapiens, UniProt P35453 263-343, T313A), sequence (P35453 263-343 T313A): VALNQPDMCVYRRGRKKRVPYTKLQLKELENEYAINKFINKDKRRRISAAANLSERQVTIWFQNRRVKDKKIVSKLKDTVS
HOXD13 (Homo sapiens, UniProt P35453 263-343), sequence (P35453 263-343): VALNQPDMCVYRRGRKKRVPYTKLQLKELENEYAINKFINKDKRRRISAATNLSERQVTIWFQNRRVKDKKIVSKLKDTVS

GTATCAAA
binding signal [1]: 11.4 upbm affinity estimate (log intensity, higher = more binding, comparable within an allelic series)
binding signal [2]: 10.5 upbm affinity estimate (log intensity, higher = more binding, comparable within an allelic series)
binding signal [3]: 11.4 upbm affinity estimate (log intensity, higher = more binding, comparable within an allelic series)
binding signal [4]: 9.91 upbm affinity estimate (log intensity, higher = more binding, comparable within an allelic series)
binding signal [5]: 10.8 upbm affinity estimate (log intensity, higher = more binding, comparable within an allelic series)
binding signal [6]: 11.2 upbm affinity estimate (log intensity, higher = more binding, comparable within an allelic series)
binding signal [7]: 10.4 upbm affinity estimate (log intensity, higher = more binding, comparable within an allelic series)
binding signal [8]: 11.3 upbm affinity estimate (log intensity, higher = more binding, comparable within an allelic series)
binding signal [9]: 11.2 upbm affinity estimate (log intensity, higher = more binding, comparable within an allelic series)
binding signal [10]: 11.4 upbm affinity estimate (log intensity, higher = more binding, comparable within an allelic series)
binding signal [11]: 11.2 upbm affinity estimate (log intensity, higher = more binding, comparable within an allelic series)
binding signal [12]: 11.2 upbm affinity estimate (log intensity, higher = more binding, comparable within an allelic series)
binding signal [13]: 11.2 upbm affinity estimate (log intensity, higher = more binding, comparable within an allelic series)

AGCGGCGC
binding signal [1]: 8.85 upbm affinity estimate (log intensity, higher = more binding, comparable within an allelic series)
binding signal [2]: 8.89 upbm affinity estimate (log intensity, higher = more binding, comparable within an allelic series)
binding signal [3]: 8.85 upbm affinity estimate (log intensity, higher = more binding, comparable within an allelic series)
binding signal [4]: 8.89 upbm affinity estimate (log intensity, higher = more binding, comparable within an allelic series)
binding signal [5]: 8.88 upbm affinity estimate (log intensity, higher = more binding, comparable within an allelic series)
binding signal [6]: 8.98 upbm affinity estimate (log intensity, higher = more binding, comparable within an allelic series)
binding signal [7]: 8.84 upbm affinity estimate (log intensity, higher = more binding, comparable within an allelic series)
binding signal [8]: 8.81 upbm affinity estimate (log intensity, higher = more binding, comparable within an allelic series)
binding signal [9]: 8.91 upbm affinity estimate (log intensity, higher = more binding, comparable within an allelic series)
binding signal [14]: 9.52 upbm affinity estimate (log intensity, higher = more binding, comparable within an allelic series)
binding signal [10]: 8.86 upbm affinity estimate (log intensity, higher = more binding, comparable within an allelic series)
binding signal [15]: 9.67 upbm affinity estimate (log intensity, higher = more binding, comparable within an allelic series)
binding signal [11]: 8.82 upbm affinity estimate (log intensity, higher = more binding, comparable within an allelic series)
binding signal [12]: 8.72 upbm affinity estimate (log intensity, higher = more binding, comparable within an allelic series)
binding signal [13]: 8.83 upbm affinity estimate (log intensity, higher = more binding, comparable within an allelic series)
binding signal [16]: 9.61 upbm affinity estimate (log intensity, higher = more binding, comparable within an allelic series)

GGATATCC
binding signal [1]: 11 upbm affinity estimate (log intensity, higher = more binding, comparable within an allelic series)
binding signal [2]: 10.2 upbm affinity estimate (log intensity, higher = more binding, comparable within an allelic series)
binding signal [3]: 10.9 upbm affinity estimate (log intensity, higher = more binding, comparable within an allelic series)
binding signal [4]: 9.51 upbm affinity estimate (log intensity, higher = more binding, comparable within an allelic series)
binding signal [5]: 10.6 upbm affinity estimate (log intensity, higher = more binding, comparable within an allelic series)
binding signal [6]: 10.9 upbm affinity estimate (log intensity, higher = more binding, comparable within an allelic series)
binding signal [7]: 10.2 upbm affinity estimate (log intensity, higher = more binding, comparable within an allelic series)
binding signal [8]: 11 upbm affinity estimate (log intensity, higher = more binding, comparable within an allelic series)
binding signal [9]: 11 upbm affinity estimate (log intensity, higher = more binding, comparable within an allelic series)
binding signal [10]: 10.8 upbm affinity estimate (log intensity, higher = more binding, comparable within an allelic series)
binding signal [11]: 10.9 upbm affinity estimate (log intensity, higher = more binding, comparable within an allelic series)
binding signal [12]: 11 upbm affinity estimate (log intensity, higher = more binding, comparable within an allelic series)
binding signal [13]: 10.9 upbm affinity estimate (log intensity, higher = more binding, comparable within an allelic series)

GGCGGACC
binding signal [1]: 8.97 upbm affinity estimate (log intensity, higher = more binding, comparable within an allelic series)
binding signal [2]: 8.88 upbm affinity estimate (log intensity, higher = more binding, comparable within an allelic series)
binding signal [3]: 9.01 upbm affinity estimate (log intensity, higher = more binding, comparable within an allelic series)
binding signal [4]: 8.96 upbm affinity estimate (log intensity, higher = more binding, comparable within an allelic series)
binding signal [5]: 8.9 upbm affinity estimate (log intensity, higher = more binding, comparable within an allelic series)
binding signal [6]: 8.83 upbm affinity estimate (log intensity, higher = more binding, comparable within an allelic series)
binding signal [7]: 8.88 upbm affinity estimate (log intensity, higher = more binding, comparable within an allelic series)
binding signal [8]: 8.99 upbm affinity estimate (log intensity, higher = more binding, comparable within an allelic series)
binding signal [9]: 8.91 upbm affinity estimate (log intensity, higher = more binding, comparable within an allelic series)
binding signal [10]: 8.99 upbm affinity estimate (log intensity, higher = more binding, comparable within an allelic series)
binding signal [11]: 8.82 upbm affinity estimate (log intensity, higher = more binding, comparable within an allelic series)
binding signal [12]: 8.92 upbm affinity estimate (log intensity, higher = more binding, comparable within an allelic series)
binding signal [17]: 7.74 upbm affinity estimate (log intensity, higher = more binding, comparable within an allelic series)
binding signal [13]: 8.89 upbm affinity estimate (log intensity, higher = more binding, comparable within an allelic series)
binding signal [18]: 7.69 upbm affinity estimate (log intensity, higher = more binding, comparable within an allelic series)

ATGATACG
binding signal [1]: 11.2 upbm affinity estimate (log intensity, higher = more binding, comparable within an allelic series)
binding signal [2]: 10.3 upbm affinity estimate (log intensity, higher = more binding, comparable within an allelic series)
binding signal [3]: 11.2 upbm affinity estimate (log intensity, higher = more binding, comparable within an allelic series)
binding signal [4]: 9.78 upbm affinity estimate (log intensity, higher = more binding, comparable within an allelic series)
binding signal [5]: 10.6 upbm affinity estimate (log intensity, higher = more binding, comparable within an allelic series)
binding signal [6]: 11 upbm affinity estimate (log intensity, higher = more binding, comparable within an allelic series)
binding signal [7]: 10.4 upbm affinity estimate (log intensity, higher = more binding, comparable within an allelic series)
binding signal [8]: 11.3 upbm affinity estimate (log intensity, higher = more binding, comparable within an allelic series)
binding signal [9]: 11.2 upbm affinity estimate (log intensity, higher = more binding, comparable within an allelic series)
binding signal [10]: 11.1 upbm affinity estimate (log intensity, higher = more binding, comparable within an allelic series)
binding signal [11]: 11 upbm affinity estimate (log intensity, higher = more binding, comparable within an allelic series)
binding signal [12]: 11 upbm affinity estimate (log intensity, higher = more binding, comparable within an allelic series)
binding signal [13]: 10.9 upbm affinity estimate (log intensity, higher = more binding, comparable within an allelic series)

GCAGCCGC
binding signal [1]: 8.93 upbm affinity estimate (log intensity, higher = more binding, comparable within an allelic series)
binding signal [2]: 8.9 upbm affinity estimate (log intensity, higher = more binding, comparable within an allelic series)
binding signal [3]: 8.98 upbm affinity estimate (log intensity, higher = more binding, comparable within an allelic series)
binding signal [4]: 8.93 upbm affinity estimate (log intensity, higher = more binding, comparable within an allelic series)
binding signal [5]: 9.02 upbm affinity estimate (log intensity, higher = more binding, comparable within an allelic series)
binding signal [6]: 8.94 upbm affinity estimate (log intensity, higher = more binding, comparable within an allelic series)
binding signal [7]: 8.95 upbm affinity estimate (log intensity, higher = more binding, comparable within an allelic series)
binding signal [8]: 8.95 upbm affinity estimate (log intensity, higher = more binding, comparable within an allelic series)
binding signal [9]: 9.01 upbm affinity estimate (log intensity, higher = more binding, comparable within an allelic series)
binding signal [10]: 9.01 upbm affinity estimate (log intensity, higher = more binding, comparable within an allelic series)
binding signal [11]: 8.97 upbm affinity estimate (log intensity, higher = more binding, comparable within an allelic series)
binding signal [12]: 8.98 upbm affinity estimate (log intensity, higher = more binding, comparable within an allelic series)
binding signal [13]: 9.03 upbm affinity estimate (log intensity, higher = more binding, comparable within an allelic series)
